Test results published in PubChem BioAssay.

What follows are molecules tested against NADPH oxidase 5 (Homo sapiens) (UniProt Q96PH1) (assay: NOX5-dependent H2O2 signal modulators, primary screen, NOX inhibitor project, cell-based, HEK293-NOX5, Amplex Red fluorescence (AID 1161)). Settings: HEK293-NOX5, ionomycin, 45 min, higher = more signal.
Chain of NADPH oxidase 5 (Homo sapiens) (Q96PH1 whole entry, looked up): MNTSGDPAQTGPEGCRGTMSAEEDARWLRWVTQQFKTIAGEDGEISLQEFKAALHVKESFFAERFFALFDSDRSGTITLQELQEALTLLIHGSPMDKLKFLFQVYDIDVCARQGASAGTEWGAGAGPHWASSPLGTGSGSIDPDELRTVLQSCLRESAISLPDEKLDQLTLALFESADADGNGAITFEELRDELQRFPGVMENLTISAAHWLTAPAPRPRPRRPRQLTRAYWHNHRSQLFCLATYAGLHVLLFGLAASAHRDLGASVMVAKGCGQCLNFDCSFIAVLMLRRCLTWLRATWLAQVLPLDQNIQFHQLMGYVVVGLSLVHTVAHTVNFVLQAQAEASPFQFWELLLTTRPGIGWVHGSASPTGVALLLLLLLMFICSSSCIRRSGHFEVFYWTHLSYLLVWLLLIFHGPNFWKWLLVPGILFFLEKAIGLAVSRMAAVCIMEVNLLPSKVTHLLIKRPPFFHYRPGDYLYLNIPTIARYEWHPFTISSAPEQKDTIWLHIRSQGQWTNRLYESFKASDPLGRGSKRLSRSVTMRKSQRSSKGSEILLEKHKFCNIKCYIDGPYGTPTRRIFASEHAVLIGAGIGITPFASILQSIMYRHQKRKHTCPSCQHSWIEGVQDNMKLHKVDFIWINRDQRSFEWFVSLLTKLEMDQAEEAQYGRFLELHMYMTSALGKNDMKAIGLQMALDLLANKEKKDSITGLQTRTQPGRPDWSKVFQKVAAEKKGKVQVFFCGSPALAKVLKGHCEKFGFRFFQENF

SMILES	z-score
CC(C)Cc1ccc(CN2CC[C@@H](NC(=O)Nc3ccccc3)C2)cc1	-1.88
COC(=O)[C@@]1(Cc2ccc(F)cc2)[C@H]2c3cc(C(=O)N4CCCC4)n(CCN4CNCC4=O)c3C[C@H]2CN1C(=O)c1ccccc1	-5.26
COC(=O)[C@@]1(Cc2ccccc2)[C@@H]2C(=CC(=O)[C@H]2CC(=O)C(=O)N(C)C)CN1C(=O)c1ccccc1	0.16
C=CCC(OC(C)=O)[C@@H]1[C@@H](N(Cc2ccc(-c3ccccc3)cc2)C(=O)Cc2ccc(F)cc2)c2cc(OCCCO)ccc2N1C(=O)Cc1ccc(OC)cc1 (stereo not given in full)	1.67
COc1ccc([Si](C)(C)[C@@H]2[C@@H](CCn3cc([C@H](O)c4ccccc4)nn3)O[C@]3(C(=O)N(Cc4ccc(N5CCC5=O)cc4)c4ccccc43)[C@H]2C)cc1	1.7
C=C(C)[C@@H]1CC=C(C(O)C2C=CC3C(=O)N(c4ccccc4)C(=O)C3N2Nc2ccccc2F)CC1 (stereo not given in full)	-2.14
Cc1ccc(S[C@]2(C(=O)O)CC(=O)N(Cc3ccccc3Cl)[C@@H]2c2ccc(CO)cc2I)cc1	-0.915
O=C1C2C=CC(C(O)c3ccccc3)N(Nc3ccccc3F)C2C(=O)N1c1ccccc1 (stereo not given)	-2.26
[N-]=[N+]=NCc1ccccc1[C@@H]1OC(c2ccc(OCCCO)cc2)=N[C@]1(CCS(=O)(=O)c1ccccc1)C(=O)NCC(O)CO (stereo not given in full)	2.57
COC(=O)c1c(CC[C@@H](CO)NC(=O)N[C@H](Cn2cc(C3(O)CCCCC3)nn2)C(C)C)oc(C(C)=O)c1C(=O)OC	0.655
O=C1C2C=CC(C(O)c3ccc(F)cc3)N(n3cnnc3)C2C(=O)N1Cc1ccccc1 (stereo not given)	-4.43
Cc1ccc(S[C@]2(C(=O)NCC(F)(F)F)CC(=O)N(Cc3ccccc3)[C@@H]2c2ccc(CO)cc2I)cc1	0.776
C=C(/C(=C/C[C@H](OC(C)=O)c1ccccc1OCCO)c1cc(C(=O)OC)ccc1OC)C(C)C	-2.12
CC(C)N1C(=O)C[C@@](C(=O)NCCCN(C)C)(c2ccc([N+](=O)[O-])cc2)[C@H]1c1ccc(CO)cc1	-0.00257
COCCOC(=O)N1C(=O)[C@@]2(c3cc(C#Cc4ccc(OC)cc4)ccc31)[C@H](c1ccccc1OCCO)N1[C@H](c3ccccc3)[C@H](c3ccccc3)OC(=O)[C@H]1[C@@H]2C(=O)N1CCCCCCC1	1.19
O=C1NC(=O)C2C1C=CC(C(O)c1cccc3ccccc13)N2Nc1ccc(Cl)cc1Cl (stereo not given)	-3.5
C=CCNC(=O)[C@H]1[C@@H]2C(=O)O[C@@H](c3ccccc3)[C@@H](c3ccccc3)N2[C@@H](c2ccc(O)cc2)[C@]12C(=O)Nc1ccc(C#CC3(O)CCCCCC3)cc12	1.06
CCCC[C@@H]1C[C@H]1[C@@H](NC(=O)c1ccccc1)c1ccc(C(F)(F)F)cc1	0.689

SMILES	z-score
NC(=O)N1C(=O)C2C(C1=O)C1C=C(CCCO)C2C(c2cccs2)N1Cc1cccc(OC(F)(F)F)c1 (stereo not given)	-1.12
CCCC[C@@H]1C[C@H]1[C@@H](NC(=O)c1cccs1)c1ccc(C(F)(F)F)cc1	-0.948
C=C(/C(=C/C[C@@H](OC(C)=O)c1cccc(OCCO)c1)c1cc(C(=O)OC)ccc1OC)C(C)C	-2.17
CC(C)(C)OC(=O)CC[C@]1(C(=O)NCC(O)CO)N=C(c2ccc(OCCCO)cc2)O[C@H]1c1ccccc1 (stereo not given in full)	0.199
CC(C)(C)N1CC=CC23O[C@@H]4C=CCCOC(=O)C4[C@H]2C(=O)N(CCO)[C@@H]3C1=O (stereo not given in full)	1.23
COc1ccccc1CN1C(=O)c2ccccc2[C@](Cc2ccccc2I)(C(=O)NCC(F)(F)F)[C@@H]1c1ccc(CO)cc1	-1.05
CCOC(=O)C[C@H]1[C@H](OC(=O)c2ccccc2-c2ccccc2)[C@@H](NC(=O)C2CCCCC2)c2cc(OCCCO)ccc2N1C(=O)Cc1ccc(OC)cc1	0.103
COC(=O)CCCCCCC(=O)Nc1ccc(NC(=O)CCCC[P+](c2ccccc2)(c2ccccc2)c2ccccc2)cc1	0.0901
CN1C(=O)C2C=CC(C(O)COCc3ccccc3)N(N(c3ccccc3)c3ccccc3)C2C1=O (stereo not given)	0.262
O=C1O[C@H](c2ccccc2)[C@H](c2ccccc2)N2[C@H]1[C@@H](C(=O)O)[C@]1(C(=O)Nc3ccc(C#CC4=CCCCC4)cc31)[C@H]2c1ccc(O)cc1	-0.32
CCOc1cc(C(O)C2C=CC3C(=O)N(c4ccccc4)C(=O)C3N2Nc2ccc(C#N)cc2)ccc1O (stereo not given)	-4.31
Cc1cc(C)cc(N2C(=O)CSC2c2cccc([N+](=O)[O-])c2)c1 (stereo not given)	0.483
COCCOC(=O)N1C(=O)[C@@]2(c3cc(C#CC4(O)CCCCCC4)ccc31)[C@H](c1ccc(O)cc1)N1[C@H](c3ccccc3)[C@H](c3ccccc3)OC(=O)[C@H]1[C@@H]2C(=O)NC[C@H](O)c1ccccc1	1.2
C=CCN1C(=O)[C@@]2(CCS(=O)(=O)c3ccccc3)N=C(c3ccc(OCCCO)cc3)O[C@H]2c2ccccc21	-0.428
CCOC(=O)C[C@H]1[C@H](OC(=O)c2cc3ccccc3oc2=O)[C@@H](NC(=O)c2ccc(-c3ccccc3)cc2)c2cc(OCCCO)ccc2N1C(=O)c1ccccc1	0.748
CCCCO[C@H]1C[C@H]2C(I)=C[C@@H]1C(=O)[C@]21CO1	-0.383
[N-]=[N+]=NCc1ccccc1[C@H]1OC(c2ccc(OCCCO)cc2)=N[C@@]1(CCS(=O)(=O)c1ccccc1)C(=O)N1CCCCC1	1.63
